Test results from the supplement of paper PMC6555819.

Experiments:
Assay in all cases: PBM binding z-score (relative to random genomic background probes); higher = stronger binding; sequences stand for … in GC…GCGATTGACAGCGTAGAATGAAGG
[1] = test system: FXR:RXRa (NR concentration 270 nM, RXRa partner concentration 90 nM)
How it was run: (§1)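 Ligand-free nuclear receptor dimers were applied to custom Agilent 4×180K protein-binding microarrays whose double-stranded probes carried direct-repeat seeds, single-nucleotide variants, half-site ablations and random human genomic background sequences in 34-nt variable regions. Incubation lasted 1 h. Binding z-scores were computed against the random background probes from regression-normalized fluorescence.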

[2] = test system: LXRa:RXRa (NR concentration 270 nM, RXRa partner concentration 90 nM)
How it was run: as §1

[3] = test system: LXRa homodimer (NR concentration 270 nM)
How it was run: as §1

[4] = test system: LXRb:RXRa (NR concentration 270 nM, RXRa partner concentration 90 nM)
How it was run: as §1

[5] = test system: LXRb homodimer (NR concentration 270 nM)
How it was run: as §1

[6] = test system: PPARa:RXRa (NR concentration 270 nM, RXRa partner concentration 90 nM)
How it was run: as §1

[7] = test system: PPARg:RXRa (NR concentration 180 nM, RXRa partner concentration 90 nM)
How it was run: as §1

[8] = test system: PPARg:RXRa 270nM:90nM, anti-RXR (NR concentration 270 nM, RXRa partner concentration 90 nM)
How it was run: as §1

[9] = test system: PPARg:RXRa 30nM:10nM, anti-RXR (NR concentration 30 nM, RXRa partner concentration 10 nM)
How it was run: as §1

[10] = test system: PPARg:RXRa 90nM:30nM, anti-RXR (NR concentration 90 nM, RXRa partner concentration 30 nM)
How it was run: as §1

[11] = test system: PPARg:RXRa DBDmut IVT, anti-RXR (DBD mutation: RXRa K156A/R161A, NR concentration 270 nM, RXRa partner concentration 90 nM)
How it was run: as §1

[12] = test system: PPARg:RXRa IVT, anti-PPARg (NR concentration 270 nM, RXRa partner concentration 90 nM)
How it was run: as §1

[13] = test system: PPARg DBDmut IVT, anti-PPARg (DBD mutation: PPARg1 K132A/R137A, NR concentration 270 nM)
How it was run: as §1

[14] = test system: PPARg homodimer (NR concentration 180 nM)
How it was run: as §1

[15] = test system: PXR:RXRa (NR concentration 270 nM, RXRa partner concentration 90 nM)
How it was run: as §1

[16] = test system: PXR homodimer (NR concentration 270 nM)
How it was run: as §1

[17] = test system: RARa:RXR (NR concentration 270 nM, RXRa partner concentration 90 nM)
How it was run: as §1

[18] = test system: RARa homodimer (NR concentration 270 nM)
How it was run: as §1

[19] = test system: RARb:RXRa (NR concentration 270 nM, RXRa partner concentration 90 nM)
How it was run: as §1

[20] = test system: PPARg DBDmut:RXRa IVT, anti-PPARg (DBD mutation: PPARg1 K132A/R137A, NR concentration 270 nM, RXRa partner concentration 90 nM)
How it was run: as §1

Sequence	PBM binding z-score [1]	PBM binding z-score [2]	PBM binding z-score [3]	PBM binding z-score [4]	PBM binding z-score [5]	PBM binding z-score [6]	PBM binding z-score [7]	PBM binding z-score [8]	PBM binding z-score [9]	PBM binding z-score [10]	PBM binding z-score [11]	PBM binding z-score [12]	PBM binding z-score [13]	PBM binding z-score [14]	PBM binding z-score [15]	PBM binding z-score [16]	PBM binding z-score [17]	PBM binding z-score [18]	PBM binding z-score [19]	PBM binding z-score [20]
CGAACTAGGTCAAAGGACAGTGCAAGGCGACGTA	4.07	2.5	0.126	1.63	-0.463	5.41	10.3	8.27	8.02	9.07	7.81	8.11	-0.34	0.639	1.31	-0.108	2.14	-0.256	4.02	–
AATACAGGGTCATTAGGCCAGAGTAGGTACGAAT	7.31	5.48	2.17	4.27	1.52	5.58	6.71	5.91	2.62	4.89	3.37	4.54	0.677	2.55	–	0.493	4.48	1.06	4.04	1.38
CTCGAAAGGTCGTGCTTAGGTGAGTATACCAAAC	4.83	3.99	0.372	3.46	0.121	4.98	2.86	4.3	1.12	2.98	1	1.93	0.228	2.19	–	0.515	4.22	0.262	3.72	0.335
ACTAGTAGGTCAGCTGAGGTCACACACAATTCGG	6.7	6.09	5.43	5.14	1.5	5.36	7.75	6.54	4.28	6.26	7.68	7.77	2.31	6.08	–	4.54	6.25	4.07	5.01	2.63
ATATGTAGGTTACATGCGGGTCATTCAGGCTATG	2.21	4.55	0.959	2.66	0.785	4.22	5.9	5.3	2.6	4.65	7.67	7.33	2.03	1.57	–	1.11	3.24	0.618	2.01	2.78
ATATGTAGGTCAGCTGGGGTCATTCAGACTAGGC	6.69	6.41	5.01	5.39	1.51	6.15	9	7.13	5.31	7.16	8.08	8.21	2.2	4.29	–	5.2	6.74	1.6	4.57	5.33
ATACCAAGGTCATCGTGAGGTCGTTGATACTAAC	7.59	6.05	4.44	5.33	1.71	5.74	6.03	5.6	2.72	4.27	2.34	4.3	1.42	4.01	–	5.81	6	1.56	5.36	2.33
CCTACTGGGTCATTCAGAGGTCATTGATCATATG	5.47	6.23	6.38	5.36	1.42	5.41	6.55	5.9	3.21	5.33	6.17	7.04	0.698	6.37	–	3.7	–	1.17	4.51	1.98
CGTCCAAGGTCAAGGGCAGTGAAAGAGACTCGAA	7.12	4.83	0.283	3.68	0.0141	5.93	5.48	5.38	1.76	4.07	2.83	4	-0.438	1.82	–	0.609	3.82	1.15	5.64	0.426
CGTCCAAGGTCAATGCGAGGTCAGTGAAAGCATT	7.21	6.04	4.28	5.1	1.25	5.46	4.59	4.98	1.48	3.65	3.2	4.05	-0.0151	6.13	–	4.68	–	1.33	5.4	0.262
AGTCAAAGTTCAGGACGAGGTCACGTAAAGCACG	6.35	5.87	4.71	4.87	0.736	5.46	6.17	6.26	2.76	4.97	0.746	3.73	0.7	5.05	–	7.95	–	2.01	–	0.593
ATCGAAAGGTCGAAGGTGAGTCTACCCACCCGAA	4.39	3.59	-0.0971	2.87	0.861	4.78	4.36	5.19	2.51	4.21	0.133	2.34	0.43	1.56	–	0.264	4.57	-0.143	3.74	0.449
ATGTGTAGGTTACATCCGGGTCATTCAGGCTATG	2.23	4.19	1.76	2.87	0.855	3.45	2.44	2.64	0.934	2.02	2.96	4.13	1.88	3.03	–	2.51	4.01	1.12	2.37	1.02
CTCGAAAGGTCGTGCTCAGGTGAGTATGCCAAAC	4.94	4.15	0.0245	3.2	-0.0304	4.79	2.57	3.95	1.25	2.67	1.24	1.96	0.173	1.39	–	0.126	4.18	0.00788	3.83	0.261
CAAGCTAGGTCAAAGGTCAAAGTCGAGCCAACCA	8.68	7.38	5.19	7.27	2.73	7.38	12.9	10.7	12	12	5.45	6.94	-0.285	5.21	–	1.5	9.03	2.23	6.05	1.27
ACTATCAGGCCAAGGGTCACTCAAGATTAGTCCG	2.77	3.13	0.488	2.87	0.938	4.54	7.66	7.12	6.22	7.87	1.26	3.82	0.584	3.28	–	0.337	4.42	1.45	3.72	0.909
ACTAGTGGGTCAGCTGAGGTCACACACAATTCGG	4.98	5.49	2.88	4.54	0.173	4.9	6.38	5.68	3.12	4.86	6.51	6.96	0.986	4.18	–	1.68	5.69	1.85	4.45	1.71
ATATGTAGGTTAGCGTCATTCAGAAAGTAGGGAA	0.121	0.529	-0.273	0.174	0.215	2.81	4.14	3.23	1.36	2.32	6.57	6.84	1.38	0.87	-0.0758	0.0634	-0.121	0.244	0.594	–
ATATGTGGGTTAGGGTCATTCAGAAAGTAGGGAA	5.21	4.67	1.97	5.31	3.87	5.7	7.6	6.42	3.82	5.8	6.19	6.44	2.69	4.09	5.1	3.66	5.02	3.33	3.45	–
CGAACTAGGTCAAAGGAGAGTGAAAGGCGACGTA	3.72	2.61	-0.0759	1.64	-0.486	5.05	8.9	7.8	7.23	8.14	8.02	7.99	0.59	0.681	1.1	-0.124	1.85	-0.114	3.65	–
CGTACTAGGTCAAAGGACAGTGAAAGGCGACGTA	3.86	2.77	0.17	1.89	-0.0877	4.83	9.74	7.95	8.11	9.06	7.43	8	1.47	2.5	1.14	0.0831	2.27	0.22	3.85	–
CCTAGTTGGTCAAGGTAACACACGCTATAGGTAC	0.638	0.459	0.594	0.713	0.295	0.749	1.08	1.32	0.57	0.891	1.65	1.92	0.573	1.25	–	0.51	0.946	1.13	1.26	0.633
CGAACTAAGTCAAAGGACAGTGAAAGGCGACGTA	-0.166	-0.175	-0.153	-0.345	-0.704	1.52	2.74	4.16	1.7	3.85	0.998	1.31	0.266	0.434	-0.186	-0.123	0.156	0.0596	1.29	–
ATATGTAGGTTATGGTCATTCAGAAAGTAGGGAA	1.06	1.36	0.432	1.37	0.916	3.29	4.98	4.06	2.18	3.32	6.83	6.63	2	1.64	0.998	0.449	1.17	1.24	1.4	–
CGAACTAGTTCAAAGGACAGTGAAAGGCGACGTA	-0.112	-0.0127	-0.428	-0.231	-0.842	1.62	2.23	3.51	1.75	3.25	0.0129	0.499	-0.185	0.158	0.27	0.322	0.253	0.148	1.91	–
CGAACTAGGTCACCAGGACGGTGAAGAGGTTGGA	3.75	2.3	-0.206	1.19	-0.86	5.23	8.37	6.93	4.31	6.43	7.98	8.73	2.21	2.07	1.18	-0.299	2.21	-0.518	4.26	–
CGTCCAAGGTCATAGGAGTTCAGTGAAGACAGAT	7.7	7.41	5.13	5.15	0.66	5.9	4.86	5.44	1.9	4.2	3.09	4	0.8	5.14	–	10.9	5.59	2.08	5.31	1.39
CGAACTAGGTCAAAGGACCGTGAAAGGCGACGTA	3.56	2.39	0.0544	1.48	-0.478	4.99	8.12	6.9	5.98	7.29	7.75	8.21	0.0403	0.811	0.907	-0.51	1.44	-0.512	3.69	–
CGTCCAAGGTCAGAGAGGTCACTGAATGCCGAGT	6.61	5.79	4.5	5.36	0.485	5.61	4.58	5.36	1.92	4.08	3.27	4.05	0.0701	3.8	–	13.1	6.81	1.13	5.37	0.000167
ATCGAAAGGTCGTCGAGGTGAGTATACACCGTTT	4.79	4.28	0.169	3.19	0.543	4.87	3.07	3.97	1.22	2.66	0.528	2.3	0.213	1.6	–	1.15	3.81	0.174	3.89	0.899
